The values below come from the supplement of paper PMC6555819.

In this experiment the test system is RARg:RXRa (NR concentration 270 nM, RXRa partner concentration 90 nM). In words: PBM binding z-score (relative to random genomic background probes); higher = stronger binding; sequences stand for … in GC…GCGATTGACAGCGTAGAATGAAGG
The method in brief: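 The probes on custom Agilent 4×180K protein-binding microarrays were double-stranded, with 34-nt variable regions bearing direct-repeat seeds, single-nucleotide variants, half-site ablations and random human genomic background sequences. Incubation lasted 1 h with ligand-free nuclear receptor dimers in PBS pH 7.4, 2% milk, 0.02% Triton X-100, 1 mM DTT, 0.2 mg/mL BSA and 0.4 mg/ml salmon testes DNA. Antibodies against each partner (one per run) detected bound dimers, and fluorescence scans were regression-normalized. Binding z-scores take the random background probes as reference.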
AGTCAAAGTTCACTAGGTAACGTTAGATTCAGCT yielded a PBM binding z-score of 4.93.
With ACTAGCAGGCCTAGGGTCACTCAAGATTAGTCCG, the PBM binding z-score was found to be 2.61.
As for TCTGCTAGGTCAACGATGGTCAGCTCATCTGCTA, the PBM binding z-score worked out at 3.91.
Regarding ATCTCTAGGTAACCAAGTTTAGTGAATGCCGAAC, the PBM binding z-score came out at 0.383.
Consider CCTACTGGGCAATCAGGTCATTGATATCAACGTT, for which the PBM binding z-score was determined as 1.56.
For the sequence CGAACTAGGTCATTGACAGGTCAGTGAATAGTAA, the PBM binding z-score stood at 6.77.
For TCTTGTAGATCAATCAGGTTAAGAAAGCCTGAGT the value was 0.0482; for CGAACTAGGCCATCCAGGACAGTGAATACATTGA, 0.517; for CATACAGGGTCAGCTAGGCCAGAGTGGGGACGGC, 4.58.
With CCTAGTTGATCAGGAGGTCACACACCGGATATGA, the PBM binding z-score was 4.82.
AGAACGAGGGCAATGAGATGATAGCACGGGTGGC registered a PBM binding z-score of 0.982.
Turning to AGAATGAGGTTATTCAGATCAGGGAATTGCGGTC, the PBM binding z-score was 1.51.
Turning to ATCTCTAGGTAAAGTTCCGTGAAAGATCGATAGA, the PBM binding z-score is 0.28.
On to CTCGAAAGGTCGTGCTCAGGTGAGCATACCAAAC, for which the PBM binding z-score stood at 5.53.
For CGTACTAGGTCATCCAGGACAGTGAATACATTGA the value was 3.73; for CAGCCTAGGTCAGGGCCAGGATAGGAGGAACGTT, 3.04.
GATACAGGGTCAGCTAGAGGCCTGAGTATGGAAA registered a PBM binding z-score of 4.73.
In turn, CCGATTAGGTTATGGGGCATTCAGGCAACGGTGA registered a PBM binding z-score of 0.701.
The sequence ATCACTAGGTAACAAGTTCAGTGAAAGAGAGGAC came in with a PBM binding z-score of 1.45.
For the sequence ATCTCTAGCTAAAGTTCAGTGAAAGATCGATAGA, the PBM binding z-score turned out to be 1.76.
For AGAATGTGGTTACCAAAGATCAGGGAAACGCTTG the value was 0.0233; for GCTAGCAGGCCATTTGGATCACTCAATGACGGGC, -0.278.
